# Data reported in the supplement of paper PMC6555819.
# Columns and labels:
# Assay in all cases: PBM binding z-score (relative to random genomic background probes); higher = stronger binding; sequences stand for … in GC…GCGATTGACAGCGTAGAATGAAGG
# [1] = test system: FXR:RXRa (NR concentration 270 nM, RXRa partner concentration 90 nM)
# Procedure, shortened: (§1)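 Custom Agilent 4×180K protein-binding microarrays carried double-stranded probes, each with a 34-nt variable region. These regions held direct-repeat seeds, single-nucleotide variants, half-site ablations and random human genomic background sequences. Ligand-free nuclear receptor dimers were incubated on the arrays for 1 h, antibodies against each partner (one per run) detected binding, and scanned fluorescence was regression-normalized. Binding z-scores take the random background probes as reference.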
# [2] = test system: LXRa:RXRa (NR concentration 270 nM, RXRa partner concentration 90 nM)
# Procedure, shortened: as §1
# [3] = test system: LXRa homodimer (NR concentration 270 nM)
# Procedure, shortened: as §1
# [4] = test system: LXRb:RXRa (NR concentration 270 nM, RXRa partner concentration 90 nM)
# Procedure, shortened: as §1
# [5] = test system: LXRb homodimer (NR concentration 270 nM)
# Procedure, shortened: as §1
# [6] = test system: PPARa:RXRa (NR concentration 270 nM, RXRa partner concentration 90 nM)
# Procedure, shortened: as §1
# [7] = test system: PPARg:RXRa (NR concentration 180 nM, RXRa partner concentration 90 nM)
# Procedure, shortened: as §1
# [8] = test system: PPARg:RXRa 270nM:90nM, anti-RXR (NR concentration 270 nM, RXRa partner concentration 90 nM)
# Procedure, shortened: as §1
# [9] = test system: PPARg:RXRa 30nM:10nM, anti-RXR (NR concentration 30 nM, RXRa partner concentration 10 nM)
# Procedure, shortened: as §1
# [10] = test system: PPARg:RXRa 90nM:30nM, anti-RXR (NR concentration 90 nM, RXRa partner concentration 30 nM)
# Procedure, shortened: as §1
Sequence,PBM binding z-score [1],PBM binding z-score [2],PBM binding z-score [3],PBM binding z-score [4],PBM binding z-score [5],PBM binding z-score [6],PBM binding z-score [7],PBM binding z-score [8],PBM binding z-score [9],PBM binding z-score [10]
CAAACTAGGTCAAGGTTAAAGTCGGTTTGTGCCA,4.21,3.75,1.17,2.93,0.57,5.22,9.29,8.04,6.64,9.18
GCTAACGGGTCAAAGGTTATAGCATGAATAGAAT,7.39,5.26,0.513,5.21,0.0725,6.84,10.4,8.58,9.26,9.13
AGAATGAGGTTACCAAAGATCCGGGAAACGCTTG,1.58,2.04,-0.0971,1.33,-0.177,3.23,2.5,2.84,0.971,2.13
ACTATTAGTTGATTTAGGGCAACCGATACGACGC,0.352,0.0302,0.44,0.0865,1.19,0.816,0.99,0.588,0.446,0.717
ATCTCTAGGAAAAGTTCAGTGAAAGATCGATAGA,0.71,1.22,0.761,0.737,0.622,0.611,0.521,1.56,0.619,1.36
ATCGAAAGGTCGTGAGGTGAGAATACAGAAAGGC,5.69,4.09,0.3,3.37,0.293,5.61,4.61,4.58,1.99,3.09
ACAGACAGGTGATGAAGGTACCTCAGGCTATCAT,-0.309,-0.187,-0.266,-0.411,-0.507,-0.132,0.682,-0.0814,0.3,-0.00206
ATCGAAAGGTCGAAGGTGAGAATACCCACCCGAA,4.1,3.81,0.0457,2.94,0.451,4.73,4.6,4.93,2.85,4.31
GCAGACAGGTGGAACGCAGGTAACTCAGGGTGGC,-0.427,-0.547,-0.822,-0.84,-1.13,-0.427,0.342,-0.6,-0.85,-1.06
AATACAGGGTCAGCGTAGGCCAGAGTACGCACAG,5.67,4.35,0.74,2.92,0.652,4.74,4.5,3.96,0.97,2.52
CCTGCTAGGTCATGCTCAGCTAATCTACAGTATG,3.21,2.16,-0.266,1.38,-0.112,2.99,1.9,2.36,0.444,1.35
ACAGACAGGTGATGAAGGTAACACAGGCTATCAT,0.124,0.0165,-0.085,0.319,-0.129,0.346,1.05,0.295,0.205,0.465
